High-throughput results deposited in PubChem by National Center for Advancing Translational Sciences (NCATS).
Sampled rows, rich in hits. Any-hit rate of the full collection: about 21%.
Pf growth 48h = P. falciparum growth inhibition at 48 hours (one generation); P. falciparum luciferase growth in erythrocytes, 48 h; Potency, µM (doses to about 28.7 µM), actives largely listed as inhibitors; actives 5.9% (n = 310,000)
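Luciferase-expressing parasites in RBCs, 2% Hct / 0.1% parasitemia final; RPMI 1640 + 0.5% Albumax; 37 C, 5% CO2, one generation; luminescence read-out, lower signal = inhibition.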
Pf growth 96h = inhibits malaria parasite growth, 96 h | P. falciparum luciferase reporter growth, 96 h | Potency, µM (series often up to 28.7 µM), most hits filed as inhibitors | actives 6.9% (n = 320,000)
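P. falciparum expressing integrated firefly luciferase, in erythrocytes at 2% hematocrit, 0.05% parasitemia, incubated with compounds 96 h at 37 C, 5% CO2. Growth inhibition read as loss of luminescence; two-generation exposure targets delayed-death apicoplast inhibitors.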
HCV inh = inhibitors of hepatitis C virus infection; Huh7.5.1 HCVcc-Cre infection, luciferase reporter, 44 h; Potency, µM (top dose mostly 41.8 µM), actives largely listed as inhibitors; actives 3.4% (n = 340,000)
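Whole-lifecycle infectious HCVcc-Cre system; cells 1,000/well, compound then virus (~0.5 moi) added 4 h after plating, 44 h culture. Luciferase read 15 sec following 15 min substrate incubation, room temp.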
AMA1-RON2 inh = disrupts binding of P. falciparum AMA1 to RON2; AID 720542; AlphaScreen AMA1-biotinylated RON2 peptide binding; Potency, µM (titrated, usually from 58.2 µM), usual class: inhibitors; actives 0.2% (n = 360,000); also: nearly all actives have a fitted effect of over 45% in size
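AMA1 (3D7) with his tag at 25 nM final met compounds first, then biotinylated RON2 peptide at 25 nM; detection used donor plus acceptor beads, 10 µg/mL apiece, read by AlphaScreen after 30 min at room temperature.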
Cycloheximide cs = counter-screen for Shiga toxin inhibitors: cycloheximide protein synthesis inhibition; actives 12% (n = 300,000); cell reporter, cycloheximide protein synthesis inhibition counterscreen; max response, %; in the data active = max response mostly above about 13%, no sharp cut-off; inactive = mostly below about 14%; also: read at 38.3 µM for the half of the compounds with a filed dose
Shiga toxin inh = Shiga toxin inhibition; Vero cells, Shiga toxin protein synthesis inhibition reporter; inhibition, % at 38.7 µM; AID 2315; actives 9.2% (n = 290,000); in the data active = inhibition mostly above about 28%, no sharp cut-off; inactive = mostly below about 43%
Large screens that a line does not name were inactive. Unless noted, calls follow the shape of the dose curve; as a rule, active = well fitted curve in the direction sought with a large enough effect; inconclusive = small, poorly fitted or top-dose-only effect, or another doubt; inactive = no such curve, though single readings can be large; an effect the other way counts as inactive or inconclusive.

COC(=O)c1ccc(COc2cccc(C)c2C)cc1	none
Cn1c(SCCN2CCCC2)nnc1C1CCN(S(=O)(=O)c2cccc(F)c2)CC1	none
CC1CCCC(NC(=O)COC(=O)c2n[nH]c3ccccc23)C1C (stereo unspecified)	none (no result: Pf growth 48h, Pf growth 96h, Cycloheximide cs, Shiga toxin inh)
O=C(O)c1ccc(COc2ccc(Cl)cc2)o1	Cycloheximide cs 24
CCCCn1nnc(NC(=O)Cc2ccc(Cl)cc2)n1	none
CC(=O)c1ccc(-n2ccc(=O)cc2)cc1	none
COc1cc2c(cc1OC)C1=NC(=O)CN1C(SCc1ccccc1)=N2	Pf growth 48h 10µM, HCV inh inconclusive (no result: Pf growth 96h)
O=C1C=C(OCCF)CC(c2cccc([N+](=O)[O-])c2)O1 (stereo unspecified)	none (no result: Pf growth 48h, Pf growth 96h, HCV inh, Cycloheximide cs, Shiga toxin inh)
CC(=O)c1ccc(NC(=O)Nc2ccc(Cl)cc2)cc1	Pf growth 96h inconclusive, HCV inh inconclusive, Cycloheximide cs 34.2, Shiga toxin inh 104.6 (no result: Pf growth 48h)
COC(=O)c1ccc(N2Cc3ccccc3/C2=N\C(=O)Nc2ccccc2)cc1	none
CC/C(=N/Nc1ccccc1Cl)c1cnnc(-c2ccccc2)n1	Pf growth 48h 2.33µM, Pf growth 96h 1.04µM, HCV inh inconclusive
O=Cc1ccc(N2CCCC2)o1	none
O=C1C2C3C=CC(C4CC34)C2C(=O)N1/N=C/c1ccc(-c2ccc([N+](=O)[O-])cc2)o1 (stereo unspecified)	none
Cc1cc(C(=O)COC(=O)c2ccc3c(c2)NC(=O)CS3)c(C)n1CC1CCCO1 (stereo unspecified)	HCV inh inconclusive, Cycloheximide cs 38, Shiga toxin inh 56
CCN1CCN(c2cc(-c3ccccc3)nc3cc(-c4cccc(F)c4)nn23)CC1	Pf growth 48h inconclusive, Pf growth 96h 12µM, HCV inh inconclusive
Nn1cnnc1N/N=C/c1ccc(Cl)c([N+](=O)[O-])c1	Pf growth 48h inconclusive, Pf growth 96h inconclusive
O=C(CN1C(=O)NC2(CCCc3ccccc32)C1=O)NCc1cccs1 (stereo unspecified)	none (no result: Cycloheximide cs, Shiga toxin inh)
Cc1cc(=O)oc2cc(OCC(=O)OCC(=O)Nc3c(C)n(C)n(-c4ccccc4)c3=O)ccc12	none
Cn1nccc1C(=O)N/N=C/c1ccccc1[N+](=O)[O-]	Cycloheximide cs 32.3, Shiga toxin inh 79.9
C=CCNc1nc(C(=O)OC(C)C(=O)c2ccc(C)cc2)cs1 (stereo unspecified)	none (no result: Pf growth 48h, Pf growth 96h, Cycloheximide cs, Shiga toxin inh)
C/C(=N\Nc1ccccc1)c1cccc(N)c1	Pf growth 96h inconclusive, Cycloheximide cs 23.2
O=C(NCc1ccccc1)c1ccc(NC(=O)C2CC2)cc1	none (no result: Pf growth 48h, Pf growth 96h, Cycloheximide cs, Shiga toxin inh)
Cc1ccc(NC(=O)c2ccc(NCC3CCCO3)c([N+](=O)[O-])c2)cc1Cl (stereo unspecified)	Pf growth 48h inconclusive, HCV inh inconclusive
C/C(=N\NC(=S)Nc1cc(S(=O)(=O)N2CCOCC2)ccc1Cl)c1ccc(N2CCOCC2)cc1	Pf growth 48h 1.7µM, Pf growth 96h 1.9µM
CCOC(=O)c1c(NC(=O)c2cc3n(n2)C(C(F)(F)F)CC(c2cccs2)N3)sc(C)c1C (stereo unspecified)	Pf growth 96h inconclusive
COC(=O)c1c(C)n(-c2ccc(C)cc2)c2ccc(O)cc12	Pf growth 96h 4.15µM, HCV inh inconclusive (no result: Pf growth 48h)
CCOC(=O)c1cnc2cc(F)c(F)cc2c1N1CCOCC1	none
O=C1c2ccccc2C(Nc2ccc(S(=O)(=O)N3CCOCC3)cc2)N1c1ccccn1 (stereo unspecified)	Pf growth 96h 7.4µM, HCV inh inconclusive (no result: Pf growth 48h)
Cc1ccc(S(=O)(=O)NCC(=O)NCC(=O)N(C)Cc2ccc(Br)s2)cc1C	none (no result: Pf growth 48h, Pf growth 96h, HCV inh, Cycloheximide cs, Shiga toxin inh)
CN1c2ccc([N+](=O)[O-])cc2CC2(C(=O)NC(=O)N(c3ccc(Br)cc3)C2=O)C1c1ccccc1 (stereo unspecified)	Pf growth 48h 1.7µM, Pf growth 96h inconclusive, HCV inh inconclusive
COc1ccc(C(=O)Nc2ncc3c(n2)CC(C)CC3=O)cc1 (stereo unspecified)	Cycloheximide cs 19.1
CC(=O)c1ccc(NC(=O)c2cnsn2)cc1	Pf growth 96h inconclusive, Cycloheximide cs 31.4, Shiga toxin inh 81.6
Cc1cc(C)c(C)c(N=Nc2nc3ccccc3n2C)c1C	HCV inh inconclusive, AMA1-RON2 inh 11µM, Cycloheximide cs 63, Shiga toxin inh 92
CN(C)CCC(=O)c1ccc2c(c1)OCO2	Cycloheximide cs 24.3
O=C(CCC(=O)Nc1ccc(Br)cc1)N/N=C/c1ccc(F)cc1	none
Cn1cc(CN2CCC(n3nccc3NC(=O)Cc3ccccc3)CC2)cn1	none (no result: HCV inh)
CCN(C(=O)COC(=O)c1cccc(S(=O)(=O)NCc2ccccc2)c1)c1ccccc1	HCV inh inconclusive (no result: Cycloheximide cs, Shiga toxin inh)
Cc1ccccc1-c1noc(CCC(=O)NC2CCCCC2)n1	Pf growth 96h 10.4µM
Cc1coc2c(C)c3oc(=O)c(CCC(=O)N4CCC(C(=O)NCCCC(=O)O)(c5ccccc5)CC4)c(C)c3cc12	Pf growth 48h inconclusive, Pf growth 96h 9.3µM
CC1CCCC(NC(=O)COC(=O)c2cccs2)C1C (stereo unspecified)	none (no result: Cycloheximide cs, Shiga toxin inh)
CC(C)(C)c1nnc(N/N=C/c2ccccc2O)n(N)c1=O	Pf growth 48h 3.29µM, Pf growth 96h inconclusive, HCV inh inconclusive
c1ccc(CCNc2nc(-c3ccccn3)nc3ccccc23)cc1	Pf growth 48h 1.04µM, Pf growth 96h 1.65µM, HCV inh 2.82µM
CCCCN(c1ccccc1)S(=O)(=O)c1cccc(C(=O)Nc2c(C)n(C)n(-c3ccccc3)c2=O)c1	none (no result: Pf growth 48h, Pf growth 96h, Cycloheximide cs, Shiga toxin inh)
O=C(CCC(=O)Nc1ccc(F)cc1)N/N=C/c1ccccc1	Pf growth 96h 1.5µM
COc1ccc(-c2cnnc(N/N=C/C(C)=C/c3ccccc3)n2)cc1	none (no result: AMA1-RON2 inh)
CN(C)c1ccc(NC(=S)NC23CC4CC(CC(C4)C2)C3)cc1	Pf growth 48h 5.22µM, Pf growth 96h 0.586µM, HCV inh 3.98µM, Cycloheximide cs 43.7, Shiga toxin inh 52.2
O=C(NCCCl)Nc1cccnc1Cl	Cycloheximide cs 12
COc1cc2c3c(n(C)c(=O)c2cc1OC)-c1cc2c(cc1C3=O)OCO2	HCV inh inconclusive (no result: Pf growth 48h, Pf growth 96h, Cycloheximide cs, Shiga toxin inh)
CCc1ccc(-c2nc(-c3ccncc3)no2)cc1	Cycloheximide cs 42, Shiga toxin inh 85
CCOc1ccc(C2C(C#N)=C(N)SC(N)=C2C#N)cc1OCC	Pf growth 48h inconclusive
COc1cc(OC)cc(-c2c(C#Cc3ccsc3)c3cc(-c4ccc5[nH]ccc5c4)ccc3n2C)c1	Pf growth 48h inconclusive, Pf growth 96h inconclusive (no result: Cycloheximide cs, Shiga toxin inh)
OC1CCN(c2cc(-c3ccccc3)nc3cc(-c4ccc(F)cc4)nn23)CC1	Pf growth 48h inconclusive
